# Source: PubChem
# Shown are actives, neighbours in structure and some others; about 31% of the full set was active somewhere.
# CYP2C9 inh: blockers of cytochrome P450 2C9 activity – biochemical, luminescence, ADME assay, primary screen; P11712; AID 777, 2007; inhibition, % at 5 µM; 96,000 compounds, 20% hits; CYP2C9 Supersomes, luciferin-H conversion;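 active means blocking of liver enzyme CYP2C9 beyond about 50% at 5 µM, limit read from the data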
# Target sequence (P11712 whole entry, looked up): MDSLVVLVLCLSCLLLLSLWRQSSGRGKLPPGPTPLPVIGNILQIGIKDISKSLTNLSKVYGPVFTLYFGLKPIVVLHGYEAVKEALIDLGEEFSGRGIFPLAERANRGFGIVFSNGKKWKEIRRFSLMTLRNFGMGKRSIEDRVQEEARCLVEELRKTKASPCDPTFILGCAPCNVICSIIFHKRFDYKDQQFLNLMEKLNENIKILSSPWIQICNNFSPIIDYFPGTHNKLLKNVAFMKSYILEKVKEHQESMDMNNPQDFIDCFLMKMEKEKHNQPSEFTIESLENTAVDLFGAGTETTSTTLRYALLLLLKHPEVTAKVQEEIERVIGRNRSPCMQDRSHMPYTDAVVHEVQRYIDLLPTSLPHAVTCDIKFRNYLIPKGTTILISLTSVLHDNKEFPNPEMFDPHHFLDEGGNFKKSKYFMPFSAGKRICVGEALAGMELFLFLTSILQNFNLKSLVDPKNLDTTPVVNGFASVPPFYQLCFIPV
# CYP2C9 activ: human CYP2C9 activators, primary screen, biochemical, luminescence; Cytochrome P450 2C9 (Homo sapiens), P11712; recombinant CYP2C9, luciferin-H conversion; hits give high values; factor 1 = untreated enzyme, 0 = blocked; activation factor at 5 µM; 96,000 compounds, 1.4% hits; AID 1024, 2008;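 active means activation factor of 2 or more for CYP2C9 at a 5 µM dose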;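 further: 0 = sulfaphenazole-blocked wells and 1 = vehicle-only wells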
# CYP2C19 act: human CYP2C19 activators, primary screen, biochemical, luminescence. Cytochrome P450 2C19 (Homo sapiens), P33261. recombinant CYP2C19, luciferin-H EGE luminescence; hits give high values; 0 = fully inhibited enzyme, 1 = untreated enzyme. activation factor at 5 µM. 96,000 tested, under 10 active. AID 1025, 2008;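 active means activation factor of at least 2 at 5 µM in the primary screen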;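 further: 0 = wells with 2.5 mM tranylcypromine and 1 = vehicle-only wells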
# PLAP act: PLAP enzyme activators, biochemical, luminescence, HTS | Alkaline phosphatase, placental type (Homo sapiens), P05187 | purified PLAP enzyme, luminescent substrate read-out; hits give high values | activation fold at 20 µM | 96,000 compounds, 1.2% hits | AID 696, 2007; in the data active means activation fold above about 2
# CYP2C19 inh: blockers of cytochrome P450 2C19 activity – biochemical, luminescence, ADME assay, primary screen | P33261 | CYP2C19 Supersomes, luciferin-H EGE luminescence, 30 min | inhibition, % at 5 µM | 96,000 compounds, 21% hits | AID 778, 2007;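 active means CYP2C19 inhibition above a set limit at 5 µM in the primary screen, cut at about 50% in these data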;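 further: plate controls were negative control wells for no effect and 2.5 mM tranylcypromine positive control for full effect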
# * hit, by the source's call.
SMILES,CYP2C9 inh,CYP2C9 activ,CYP2C19 act,PLAP act,CYP2C19 inh
O=C(c1ccco1)N1CCN(C(=O)c2cc(-c3ccccn3)nc3ccc(Cl)cc23)CC1,88.5*,0.1,0.5,1.5,53.2*
COC(=O)c1ccc2c(c1)N(Cc1nc(-c3cccc(C)c3)oc1C)C(=O)C1CCCN21 (stereo not given),36.9,0.6,0.6,1.5,43.8
CCOC(=O)c1c(NC(=O)c2ccco2)sc2c1CCCCC2,78.2*,0.2,0.6,1.5,38.1
Cc1ccc(S(=O)(=O)c2nc(NC3CCS(=O)(=O)C3)sc2Cl)cc1 (stereo not given),1.4,1,0.8,0.9,22.7
c1coc(CNC2C3CC4CC(C3)CC2C4)c1 (stereo not given),12.8,0.9,0.9,0.7,11.4
O=C1CCc2cc(S(=O)(=O)N3CCCC3C(=O)N3CCN(c4ccccc4F)CC3)ccc2N1 (stereo not given),46.3,0.5,0.8,1,21.5
CCn1c(=O)cc(OCC(=O)Nc2ccccc2C#N)c2ccccc21,40.8,0.6,0.7,0.9,29.8
Cc1ccc(/C=C/c2nc3ccccc3s2)s1,24.4,0.8,0.3,0.6,72.1*
O=C(Cc1coc2ccc3ccccc3c12)NCc1ccccc1,-183.7,2.8*,0.1,0.8,86.2*
COc1cc(NC(=O)Cc2c(C(=O)O)[nH]c3ccccc23)cc(OC)c1OC,23.2,0.8,0.8,1.1,19.7
CCc1nc(SCC(=O)Nc2ccnc3ccccc23)n[nH]1,19.1,0.8,1,1.2,1.9
O=C(COC(=O)c1n[nH]c2ccccc12)NC(=O)NC12CC3CC(CC(C3)C1)C2,-1.3,1,0.9,1.1,8.2
COc1ccccc1CNC(=O)C1CC(c2cccc([N+](=O)[O-])c2)=NO1 (stereo not given),-149.5,2.5*,0.7,0.8,29.5
COc1ccc(CNc2nc3ccccc3n2CCN2CCCCC2)c(OC)c1,7.6,0.9,0.9,1.4,10.5
COc1ccc(S(=O)(=O)Oc2ccc3c(c2)O/C(=C\c2cccnc2)C3=O)cc1,91.9*,0.1,0.3,1.2,74.8*
COc1ccc(CCNC(=O)C2CCN(Cc3nc(-c4ccccc4F)oc3C)CC2)cc1OC,-7.5,1.1,1.1,1.7,-9.2
O=C(N/N=C\c1ccc(Sc2ccccn2)o1)c1cccc(Br)c1,82.1*,0.2,0.2,1.6,83.9*
COCCn1ccc(O)c(Cc2ccc(Cl)cc2)c1=O,15.0,0.8,0.7,0.9,30.5
CCOC(=O)N1CCC(N2Cc3cccc(C(=O)NCc4ccccn4)c3C2=O)CC1,94.9*,0.1,0.3,1.5,73.9*
O=C(Nc1nnc(-c2ccccc2)s1)c1cc(S(=O)(=O)N2CCOCC2)c(Cl)cc1Cl,4.3,1,1,1.1,0.9
COC(=O)c1ccccc1NC(=O)CNc1cc(Cl)ccc1N1CCOCC1,94.5*,0.1,0.2,1.7,84.0*
COc1cccc(OC)c1C(=O)N1CCN(c2ccccn2)CC1,6.8,0.9,0.8,1.3,25.0
Cc1ccc(C(=O)C(OC(=O)CN2C(=O)c3ccccc3C2=O)c2ccccc2)cc1C (stereo not given),-95.5,2*,0.7,1,26.4
Cc1c(C(=O)NCCCN2CCOCC2)sc2ncnc(N3CCN(c4ccccc4)CC3)c12,91.1*,0.1,0.5,1.5,50.4*
CCC(=O)NC(=S)N1CCN(c2ccc([N+](=O)[O-])cc2Cl)CC1,-4.5,1,0.3,1,67.5*
SMILES,CYP2C9 inh,CYP2C9 activ,CYP2C19 act,PLAP act,CYP2C19 inh
Cc1ccc(C(=O)CSc2nnc(COc3cc(C)cc(C)c3)o2)cc1,26.4,0.7,0.9,1.2,6.8
CCOc1cc(-c2c(C#N)c(N)nc3c2CCCC3C)ccc1O (stereo not given),20.8,0.8,0.6,0.9,35.9
COC(=O)Cc1cc(OC)c(OC)cc1Cc1cc(OC)c(OC)cc1CC(=O)OC,24.8,0.8,0.1,1.5,87.5*
CCn1c(=O)c2c(nc(SCc3ccccn3)n2C)n(C)c1=O,-19.4,1.2,1,0.9,-4.1
Cc1ccc(S(=O)(=O)CCC(=O)N2CCc3ccccc32)cc1,-116.3,2.2*,1,0.9,1.4
CCOC(=O)C1CCN(S(=O)(=O)c2c(C)n(C)c(=O)n(C)c2=O)CC1,-7.0,1.1,1,1,2.0
CCOC(=O)c1[nH]c(=O)[nH]c1CSc1nc(C)cc(C)n1,-13.9,1.1,0.9,2.2*,6.9
CCOc1ccc(-c2cc3nc(C4CCN(C(=O)OC(C)(C)C)CC4)c(C(=O)O)cn3n2)cc1,80.7*,0.2,1.1,1.4,-7.2
CC(=O)Nc1ccc(NC(=O)c2cc(C)nn2-c2ccccc2)cc1,14.5,0.9,1,1.1,3.0
COc1cc(NC(=S)Nc2cccc(Cl)c2Cl)c(OC)cc1Cl,-5.9,1.1,0.9,0.9,8.6
CCCCc1c(O)nc(SCC(=O)NC(C)(C)C)n(-c2ccccc2C)c1=O,-27.5,1.3,0.8,1,23.8
Cc1ccc(N2C(=O)c3ccccc3C2Nc2ccc(S(=O)(=O)N3CCCCC3)cc2)nc1 (stereo not given),35.8,0.6,0.9,1.5,14.3
COC(=O)[C@@H](NC(=O)NCc1ccco1)C(C)C,-7.6,1.1,0.9,0.8,5.7
COc1ccc(NS(=O)(=O)c2ccc(NC(=S)NC(=O)C(C)C)cc2)cc1,64.5*,0.4,0.2,0.9,79.1*
COc1ccc(C(=O)N2CCN=C2SCc2cccnc2)c(OC)c1,62.4*,0.4,0.1,1.3,87.5*
CCn1c(SC/C=C/c2ccccc2)nnc1-c1cccs1,81.7*,0.2,0,1,99.2*
COc1ccc(N2C(=O)C3CCCN3C2c2cccc(Br)c2)cc1 (stereo not given),52.1*,0.5,0.5,1.6,46.4
CCCNc1nc2c(c(=O)n(C)c(=O)n2C)n1Cc1ccc(F)cc1,18.6,0.8,0.7,1.3,33.0
Cc1ccccc1NS(=O)(=O)c1ccc(NC(=O)c2ccco2)cc1,35.8,0.6,0.8,0.8,21.1
CNC(=S)N/N=C(\C)c1ccc(-n2ccnc2)cc1,100.3*,0,0,0.8,99.2*
CC(C)N(C(=O)CSc1nn2c(=O)c(C(C)(C)C)nnc2s1)c1ccccc1,89.0*,0.1,0.1,1.2,88.3*
CCOC(=O)C1CCCN(C(=O)C2CCCN(S(=O)(=O)c3ccc4c(c3)oc(=O)n4C)C2)C1 (stereo not given),80.6*,0.2,0.7,1.5,28.0
CN(C)CCCNc1cc(Cl)c(S(=O)(=O)N2CCCCC2)cc1C(=O)O,-2.9,1,1,1.5,2.2
CCOC(=O)C(C)Sc1nc2ccccc2c(=O)n1CC (stereo not given),63.0*,0.4,0.2,1.4,76.7*
CNc1nc(C)nc(-c2ccccc2O)n1,-112.5,2.1*,0.8,0.9,15.6
